# PubChem BioAssay AID602292 (National Center for Advancing Translational Sciences (NCATS), 2012)
# Out of some 1,300 compounds screened, about 380 (29%) were called active. Inconclusive results (about 37%) are left out. Some of the results follow. A number with no mark means an inactive call. The call rests on the fitted dose curve; in most records, active means well fitted inhibition curve with a large enough effect; inconclusive means small, poorly fitted or top-dose-only effect; inactive means flat fitted curve, though single readings scatter.
# Biological target: Thyrotropin receptor (Homo sapiens) (UniProt P16473)
# Sequence (P16473 whole entry, looked up): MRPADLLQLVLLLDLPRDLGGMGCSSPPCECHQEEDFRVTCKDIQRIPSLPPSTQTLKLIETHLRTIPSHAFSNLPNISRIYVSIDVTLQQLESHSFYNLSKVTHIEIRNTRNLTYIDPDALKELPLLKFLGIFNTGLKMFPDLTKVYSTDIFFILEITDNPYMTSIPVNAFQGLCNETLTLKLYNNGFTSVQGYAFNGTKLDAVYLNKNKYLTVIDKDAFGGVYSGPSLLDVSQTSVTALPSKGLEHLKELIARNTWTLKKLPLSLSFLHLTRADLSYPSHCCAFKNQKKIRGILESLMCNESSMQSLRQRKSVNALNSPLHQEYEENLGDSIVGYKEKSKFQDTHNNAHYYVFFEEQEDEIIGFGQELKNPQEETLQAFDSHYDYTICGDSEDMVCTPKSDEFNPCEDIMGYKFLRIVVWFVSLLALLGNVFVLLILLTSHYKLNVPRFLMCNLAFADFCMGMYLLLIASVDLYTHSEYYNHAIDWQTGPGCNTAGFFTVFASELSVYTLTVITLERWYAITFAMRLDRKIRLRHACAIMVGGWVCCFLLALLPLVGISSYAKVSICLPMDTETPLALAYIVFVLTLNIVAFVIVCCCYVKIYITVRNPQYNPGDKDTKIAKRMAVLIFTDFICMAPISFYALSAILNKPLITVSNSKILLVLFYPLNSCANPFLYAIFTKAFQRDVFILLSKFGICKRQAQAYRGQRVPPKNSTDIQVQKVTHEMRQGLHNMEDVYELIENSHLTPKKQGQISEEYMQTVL
# Assay: qHTS for antagonists of the Thyroid Stimulation Hormone Receptor: Hit Validation in Primary Screen; further: nearly all actives have a fitted effect of over 80% in size;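 on activity change, negative = inhibition: cAMP by competitive HTRF where cellular cAMP lowers the 665 nm FRET signal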
# Conditions: TSHR-expressing cells, cAMP antagonist mode; series mostly up to 58 µM; activity change, negative = inhibition: at the top concentration
# In short: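 TSHR-expressing cells were pretreated with compound, then stimulated with TSH at EC80 (4nM final) for 2 hours at 37 deg C. Cellular cAMP measured by competitive HTRF (anti-cAMP cryptate, cAMP-d2) after 30 min at room temperature.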
# On the % scale 0 is the no-effect control and ±100 the full control effect; potency means the concentration at half of the fitted maximal effect.
SMILES,"activity change, negative = inhibition [%]",Potency
O=C(c1cccc(Cl)c1)N1CCN(Cc2ccc3c(c2)OCO3)CC1,-6.83,–
Cc1nnc(SCC(=O)Nc2nonc2C)s1,-3.05,–
O=C1C=C(c2ccc3[nH]ccc3c2)C[C@@H](c2ccc(Cl)cc2)C1,-9.05,–
NS(=O)(=O)c1ccc(CNC(=O)CCS(=O)(=O)Cc2ccccc2)cc1,-1.15,–
Cc1cccc(NC(=O)C2CCN(S(=O)(=O)c3ccc4c(c3)NC(=O)CO4)CC2)c1,-1.24,–
COc1ccc(NC(=O)Cc2nc3ccccc3[nH]2)cc1,-2.71,–
Cc1ccc(-n2[nH]c(C)c(/C=N/Nc3ccc([N+](=O)[O-])cc3[N+](=O)[O-])c2=O)cc1C,–,2.39 µM (active)
O=C1NC(=S)S/C1=C\c1cc2ccccc2nc1N1CCCCC1,–,13.5 µM (active)
O=C(Nc1cccc(S(=O)(=O)Nc2ccc(Cl)cc2)c1)c1ccc2c(c1)OCCO2,–,16.9 µM (active)
CCCCn1c(-c2csc3c2CCCC3)n[nH]c1=S,–,30.1 µM (active)
O=C(CSc1ccccn1)Nc1cccc2ccccc12,-7.49,–
O=C(Nc1ccc(Cl)c(S(=O)(=O)N2CCOCC2)c1)c1ccc(OCC2CCCO2)cc1 (stereo not given),–,15.1 µM (active)
O=C(NNC(=O)c1n[nH]c(=O)c2ccccc12)c1ccc(Br)cc1,-7.52,–
O=C(Nc1nc(-c2ccccc2)cs1)c1ccccc1NS(=O)(=O)c1ccc(F)cc1,–,3.38 µM (active)
N#Cc1c(SCc2c(Cl)cccc2Cl)nc(N)[nH]c1=S,–,19 µM (active)
CC(C)C(=O)Nc1c(-c2ccc(Cl)cc2)c(=O)c2ccccc2n1C,-7.38,–
CCNC(=O)c1ccccc1NC(=O)C1CC(=O)N(C(C)C)C1 (stereo not given),-3.43,–
O=C(Nc1ccc(Br)cc1)c1cccc(S(=O)(=O)Nc2cnc3ccccc3c2)c1,–,21.3 µM (active)
CC(=O)c1cccc(NS(=O)(=O)c2cc(-c3cnc(C4CC4)o3)ccc2C)c1,–,21.3 µM (active)
Cc1ccc(CN2C(=O)c3ccccc3Sc3ccc(C(=O)NCCCN4CCOCC4)cc32)cc1,-7.23,–
CSCCCNC(=O)c1ccc(OC2CCN(C(=O)c3cccnc3)CC2)cc1,-5.76,–
CCN(c1ccccc1)S(=O)(=O)c1ccc(NCC2COc3ccccc3O2)nc1 (stereo not given),-10.9,–
Cc1cc(Cl)c(S(=O)(=O)N2CCSCC2)cc1OCC(=O)NC1CCCCC1,–,23.9 µM (active)
CSc1cccc(NC(=O)CN2C(=O)COc3ccc(S(=O)(=O)N4CCOCC4)cc32)c1,-4.44,–
COc1ccc(C2c3ccc(O)cc3Oc3ncn(Cc4ccco4)c(=N)c32)cc1 (stereo not given),-6.31,–

SMILES,"activity change, negative = inhibition [%]",Potency
N#C/C(=N\Nc1ccc(S(=O)(=O)N2CCc3ccccc32)cc1)C(N)=S,–,9.53 µM (active)
O=C(NCCc1ccccc1)c1cc2ccccc2oc1=O,-2.82,–
COc1ccc(-c2csc(NC(=O)c3ccccc3NS(=O)(=O)c3ccc(F)c(F)c3)n2)cc1,–,5.36 µM (active)
O=C(N/N=C/c1ccc[nH]1)c1sc2ccccc2c1Cl,-4.67,–
COc1cc(NC(=O)C(C)C)ccc1NC(=O)c1ccco1,-9.42,–
Cc1cccc(C)c1OCCCn1ccnc1,-4.81,–
O=C(O)c1nn(CC(=O)N2CCN(c3ncc(C(F)(F)F)cc3Cl)CC2)c(=O)c2ccccc12,–,21.3 µM (active)
COc1ccc(OCC(=O)NC(=S)Nc2ccc(N3CCOCC3)c(Cl)c2)cc1,–,19 µM (active)
CN(CC(=O)Nc1ccccc1C(F)(F)F)Cc1c(O)ccc2ccccc12,-3.28,–
O=c1/c(=C/c2ccc(O)c([N+](=O)[O-])c2)sc2nc3ccccc3n12,–,3.79 µM (active)
COc1cc(NS(=O)(=O)c2ccc(NC(=O)c3ccc(F)cc3)cc2)ncn1,-8.18,–
C=CCSc1nsc(NC(=O)Nc2ccc(F)cc2)n1,–,7.57 µM (active)
Cc1ccccc1NC(=O)Cc1nc(COC(=O)c2cccc([N+](=O)[O-])c2)cs1,-2.22,–
Brc1ccc(-c2nnc(-c3cccc(Br)c3)o2)cc1,-6.14,–
CCc1ccc(-c2cc(C)no2)cc1S(=O)(=O)N1CCN(c2ccccn2)CC1,–,30.1 µM (active)
Cc1nn(Cc2ccc(Cl)cc2)c(C)c1NC(=O)c1noc2c1CCc1ccccc1-2,–,16.9 µM (active)
CCCCCC/C(C)=C1/SC(=S)NC1=O,–,30.1 µM (active)
COc1ccccc1NC(=O)NNC(=O)CCN1CCOCC1,-2.97,–
CCOc1cc(N2CCOCC2)c(OCC)cc1NC(=O)c1cccc(S(=O)(=O)N2CCOCC2)c1,–,9.53 µM (active)
CS(=O)(=O)N1CCc2cc(C(=O)Nc3ccc(COCC(F)(F)F)cc3)ccc21,-11.9,–
COc1ccc(/C=N/NC(=O)c2ccoc2C)cc1COc1c(C)cccc1C,–,12 µM (active)
CCN(CC)S(=O)(=O)c1cccc(NC(=O)CCSc2ccc(Cl)cc2)c1,–,30.1 µM (active)
CC(=O)c1ccc(S(=O)(=O)N2CCN(CCOc3ccc(Br)cc3)CC2)cc1,–,30.1 µM (active)
COc1ccc(OC)c(C2=NOC(C(=O)NCC3CCCO3)C2)c1 (stereo not given),-3.8,–
COc1ccc(C(=O)NC2CCCc3c2cnn3-c2cccc(C)c2C)c(OC)n1 (stereo not given),–,21.3 µM (active)
